LANA-H2B inh – blocks KSHV LANA binding to histone H2A/H2B | inhibition, % (no concentration beside the values) | Q9QR71 | hit rate 0.6% among 320,000 | cell-free LANA-H2A/H2B peptide, fluorescence polarization | AID 2629; in the data active = inhibition mostly above about 10%, no sharp cut-off; inactive = mostly below about 6.7%
HDAC3 inhib – human HDAC3 inhibition. O15379. recombinant HDAC3, fluorogenic peptide/trypsin coupled, fluorescence. inhibition, % at 8.3 µM. hit rate 0.15% among 320,000. AID 2718; in the data active = inhibition above about 26%, passing the limit was not always enough; inconclusive = no clear call, values can overlap the other calls
APOBEC3A inh – inhibitors of human APOBEC3A DNA deaminase; recombinant A3A, FAM/TAMRA ssDNA deamination fluorescence; inhibition, % at 20 µM; hit rate 0.41% among 330,000; AID 493011; P31941;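 active = at least 40% inhibition at 20 µM here, with at most 30% in a related deaminase screen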
Target sequence (P31941 whole entry, looked up): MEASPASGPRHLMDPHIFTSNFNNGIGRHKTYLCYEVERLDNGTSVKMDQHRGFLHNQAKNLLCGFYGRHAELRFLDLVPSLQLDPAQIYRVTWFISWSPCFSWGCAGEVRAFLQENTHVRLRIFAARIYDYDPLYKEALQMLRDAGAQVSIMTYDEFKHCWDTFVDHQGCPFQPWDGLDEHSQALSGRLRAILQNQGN
A3G deaminase – inhibitors of human APOBEC3G DNA deaminase. Q9HC16. recombinant A3G, ssDNA deamination FAM/TAMRA fluorescence. inhibition, % at 20 µM. hit rate 0.28% among 330,000. AID 493012;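 active = inhibition of at least 40% at 20 µM, with no more than 30% in the related APOBEC3A deaminase screen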
Target sequence (Q9HC16 whole entry, looked up): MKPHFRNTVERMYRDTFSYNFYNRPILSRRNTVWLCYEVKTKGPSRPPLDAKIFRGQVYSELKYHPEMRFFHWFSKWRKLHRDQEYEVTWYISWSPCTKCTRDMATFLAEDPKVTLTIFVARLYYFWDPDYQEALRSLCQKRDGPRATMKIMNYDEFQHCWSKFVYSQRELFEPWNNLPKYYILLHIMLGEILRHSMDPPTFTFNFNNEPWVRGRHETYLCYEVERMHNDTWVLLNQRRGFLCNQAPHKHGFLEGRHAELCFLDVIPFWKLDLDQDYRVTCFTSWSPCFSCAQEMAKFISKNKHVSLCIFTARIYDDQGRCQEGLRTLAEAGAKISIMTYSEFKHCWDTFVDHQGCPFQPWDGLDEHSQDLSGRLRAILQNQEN
Numbers stand for hits; – = inactive; ? = inconclusive; · = not tested or not shown; + = active, no number; ! = not active in a repeat. Shown are actives, neighbours in structure and some others; about 1.4% of the full set was active somewhere.

SMILES	LANA-H2B inh	HDAC3 inhib	APOBEC3A inh	A3G deaminase
COc1cc(CN(C)c2ncnc3sccc23)ccc1OC(F)F	16	–	–	–
COCCn1c(/C=C/c2ccccc2)nc2ccccc21	-127	–	–	–
Cc1cc(OCC(=O)NC2CC2)c2c(C)cc(=O)oc2c1	12.7	–	–	–
Cc1[nH]n(C2=NCCS2)c(=O)c1N=Nc1ccccc1	–	60.2	–	–
O=C(NC(=S)Nc1ccccc1OC(F)F)c1ccc2c(c1)OCO2	–	–	–	–
O=C(NCCc1ccc(OC(F)F)cc1)C1CC(=O)N(c2ccc3c(c2)OCCO3)C1 (stereo not given)	–	–	–	–
Cc1[nH]c(=O)c(C#N)c2c1CCCC2	–	–	–	–
CC(CNC(=O)CN(C)CC(=O)Nc1ccccc1Br)c1ccccc1 (stereo not given)	·	·	–	–
CC1CN(S(=O)(=O)c2cccc(C(=O)NCC3COc4ccccc4O3)c2)CC(C)O1 (stereo not given)	–	–	–	–
O=C(c1ccc(Cn2c(=S)[nH]c3ccc(Br)cc3c2=O)cc1)N1CCN(C2CCCCC2)CC1	10	–	–	–
O=C(NNC(=O)c1ccccc1F)c1ccc(S(=O)(=O)N2CCCCC2)cc1	–	–	–	–
Cc1[nH]c(=O)c(C#N)c(C)c1[N+](=O)[O-]	13	–	–	–
O=C(NCC(=O)N(CCN1CCOCC1)C(C(=O)NC1CCCC1)c1ccccc1)c1cccs1 (stereo not given)	–	–	–	–
C[C@H](CO)NC(=O)[C@@H]1C[C@H]1[C@@H](NP(=O)(c1ccccc1)c1ccccc1)c1ccccc1	–	–	–	–
C[C@H]1CN([C@@H](C)CO)C(=O)c2cccc(NC(=O)Nc3ccc(C(F)(F)F)cc3)c2O[C@@H]1CN(C)C(=O)Nc1ccc(F)cc1	–	35	–	–
COc1ccc(CSc2nnc(C)s2)cc1F	+	–	–	–
OCCN(CCO)c1nc(N2CCCCC2)c2nc(N(CCO)CCO)nc(N3CCCCC3)c2n1	79.5	·	–	–
O=C(c1ccc(O)cc1)c1ccc(C(=O)c2ccc(O)cc2)cc1	13	–	–	–
Cc1cccc(C(=O)Oc2ccc3ccc(O)cc3c2)c1	–	–	–	–
O=C(N/N=C/c1cccs1)c1cc(-c2cccc3ccccc23)n[nH]1	17.0	–	–	–
COC(=O)c1[nH]c2ccc(F)cc2c1NC(=O)C1=COCCO1	11.5	–	–	–
CN(C)S(=O)(=O)c1cc(NC(=O)CN2CCN(c3ccccc3)CC2)ccc1Cl	–	–	–	–
COc1ccc(S(=O)(=O)N(CC(=O)NC(C)C)Cc2ccccc2)cc1	–	–	–	–
COc1ccc(OC)c(NC(=O)CC2(CC(=O)O)CCCC2)c1	19	–	–	–
Cc1ccc(C)c(NC(=O)c2ccc3ccccc3n2)c1	–	–	–	–
SMILES	LANA-H2B inh	HDAC3 inhib	APOBEC3A inh	A3G deaminase
O=C(CCNC(=O)c1ccc(Br)cc1)NCc1cccnc1	22	–	–	–
O=C(/C=C/c1ccc(F)cc1)OCC(=O)c1ccc[nH]1	85.8	–	–	–
CC(=O)Nc1ccc(S(=O)(=O)NCC(=O)OCC(=O)N2CCc3ccccc32)cc1	11.4	–	–	–
CCO[C@@H]1OC(C(=O)O)=C[C@H](c2ccc(Br)cc2)[C@H]1CCCO	–	41	–	–
C[C@@H]1CN([C@H](C)CO)C(=O)c2cc(NC(=O)Nc3ccc4c(c3)OCO4)ccc2O[C@H]1CN(C)Cc1ccncc1	+	–	–	–
Cc1ccccc1NC(=O)N1c2ccccc2CC1C (stereo not given)	54	–	–	–
CCN1CCN(c2ccc(S(=O)(=O)N3CCCCC3)cc2NC(=O)c2cccc(F)c2)CC1	–	–	–	–
Cn1c(=O)c(NCCc2ccccc2)c2c3c(cccc31)C(=O)c1ccccc1-2	128	–	–	–
Cc1cc(CNC(=O)[C@H]2C[C@@H]2[C@H](NP(=O)(c2ccccc2)c2ccccc2)c2ccccc2)nn1C	24.2	–	–	–
Cc1ccccc1NC(=O)CN1C(=O)COc2ccc(S(=O)(=O)N3CCCC3)cc21	13.8	–	–	–
CCCCCCOc1ccc(/C=C/C(=O)N2CCOCC2)cc1OC	11	–	–	–
Nc1cc(OC(=O)c2ccco2)nn1S(=O)(=O)c1ccc(F)cc1	–	85	–	–
COC(=O)c1ccc(OC(=O)c2cccnc2)cc1	–	41.7	–	–
Cc1c(N2C(=O)/C(=C3\C(=O)N(CC(=O)O)c4ccccc43)SC2=S)c(=O)n(-c2ccccc2)n1C	22	–	–	–
O=C(C[C@@H]1C/C=C\C[C@@H](Cc2ccc(F)cc2)C(=O)OC[C@H]2CCCN2C1=O)NCCO	–	–	–	–
CCOC(=O)c1c([N+](=O)[O-])c(C)[nH]c(=O)c1C#N	–	–	–	–
CC[C@]12c3[nH]c4ccccc4c3CCN1C(=O)C(CC(=O)NCC13CC4CC(CC(C4)C1)C3)C[C@@H]2C(=O)N1CCN(C(=O)C2CC2)CC1 (stereo not given in full)	+	–	–	–
COc1ccc(S(=O)(=O)N2CCc3ccccc32)cc1C(=O)Nc1ccc(C(N)=O)cc1	–	–	–	–
COc1ccccc1N(C)S(=O)(=O)c1ccc(C(=O)N(C)Cc2ccc(OC(F)F)cc2)cc1	·	·	–	–
Cc1c(N2C(=O)/C(=C/c3ccccc3)SC2=S)c(=O)n(-c2ccccc2)n1C	–	–	–	–
CCCn1c(-c2ccccc2)nc2c(=O)n(C)c(=O)[nH]c21	–	–	–	–
O=C(NCC1CCCO1)C(=O)NCC(c1ccco1)N1CCN(c2ccccc2F)CC1 (stereo not given)	–	–	–	–
COc1cccc(OCCOc2c(OC)cccc2OC)c1	14.0	–	–	–
FC(F)(F)c1cc(-c2cccs2)nc2cc(-c3ccccc3)nn12	–	–	–	–
Nc1cccc(Nc2nc(OC(C(F)(F)F)C(F)(F)F)nc(OC(C(F)(F)F)C(F)(F)F)n2)c1	–	49	–	–
SMILES	LANA-H2B inh	HDAC3 inhib	APOBEC3A inh	A3G deaminase
C[C@@H]1COC(=O)[C@H](NC(=O)OCC2c3ccccc3-c3ccccc32)C/C=C\C[C@@H](CC(=O)N[C@H](CO)Cc2ccccc2)C(=O)N1	–	–	–	–
Cc1ccnn1-c1ccc(C(=O)NCc2ccccc2CN2CCOCC2)cc1	–	–	–	–
O=C(Nc1ccc(F)c(Cl)c1)C1CC(=O)N(Cc2ccco2)C1 (stereo not given)	+	–	–	–
CCOc1ccc(OCC)c(NC(=O)CN2CCN(CC(=O)NC(C)C)CC2)c1	14.3	–	–	–
CC(C)C[C@H](NC(=O)NC(C)C)C(=O)O	16	–	–	–
Cc1ccc(S(=O)(=O)N(Cc2ccccc2)Cc2ccco2)cc1	–	–	–	–

Assay outcomes (PubChem)
